Hits are enriched below; roughly 1.7% of the tested compounds scored in any of these assays.
TLR4-MyD88 BLA = TLR4-MyD88 interaction inhibition in cells; actives 0.18% (n = 200,000); AID 861; inhibition, % at 8.4 µM; O00206+Q99836; HeLa CL3-4 TLR4/MyD88 BLA complementation, FRET ratio; in the data active means inhibition above about 25%
Myeloid diff MLP = promotes myeloid progenitor differentiation; ER-HoxA9 myeloid progenitors, lysozyme-GFP differentiation, flow cytometry; calls only at 10 µM; actives 1% (n = 360,000); AID 624256;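 active means normalized GFP-positive differentiation at or above the plate's own cutoff, the solvent-only control mean plus 3 SD; inconclusive means no clear call, values can overlap the other calls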;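 further: cells exposed to compound for four days before flow analysis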
ABCB6 inh MLPCN = inhibitors of human ABC transporter ABCB6; Q9NP58; K562-ABCB6 porphyrin accumulation, flow cytometry, 1 h; stronger effect = lower value; actives 0.19% (n = 360,000); fluorescence ratio to DMSO, % at 10 µM;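 active means fluorescence ratio to DMSO below 75%, the collection mean minus 3 SD; inconclusive means too few cells collected in the well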;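 further: signal is porphyrin accumulated inside mitochondria; lower ratio means ABCB6 inhibition with less porphyrin fluorescence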
TLR9-MyD88 block = inhibitors of human TLR9-MyD88 binding; Q9NR96+Q99836; actives 0.21% (n = 340,000); inhibition, % at 4.98 µM; CHO BLA complementation TLR9-MyD88, CCF4 FRET ratio;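 active means inhibition above the mean over all tested compounds plus 3 SD, cut at about 21% in these data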
Target sequence (Q99836 whole entry, looked up): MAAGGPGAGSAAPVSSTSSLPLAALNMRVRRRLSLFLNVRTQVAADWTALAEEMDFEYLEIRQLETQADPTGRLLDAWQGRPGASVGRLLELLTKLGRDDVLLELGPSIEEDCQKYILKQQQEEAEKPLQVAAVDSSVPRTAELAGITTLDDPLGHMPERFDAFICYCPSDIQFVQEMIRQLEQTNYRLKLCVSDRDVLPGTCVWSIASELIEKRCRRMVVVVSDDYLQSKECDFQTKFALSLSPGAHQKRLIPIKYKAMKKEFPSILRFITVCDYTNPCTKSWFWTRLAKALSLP
Target sequence (Q9NR96 whole entry, looked up): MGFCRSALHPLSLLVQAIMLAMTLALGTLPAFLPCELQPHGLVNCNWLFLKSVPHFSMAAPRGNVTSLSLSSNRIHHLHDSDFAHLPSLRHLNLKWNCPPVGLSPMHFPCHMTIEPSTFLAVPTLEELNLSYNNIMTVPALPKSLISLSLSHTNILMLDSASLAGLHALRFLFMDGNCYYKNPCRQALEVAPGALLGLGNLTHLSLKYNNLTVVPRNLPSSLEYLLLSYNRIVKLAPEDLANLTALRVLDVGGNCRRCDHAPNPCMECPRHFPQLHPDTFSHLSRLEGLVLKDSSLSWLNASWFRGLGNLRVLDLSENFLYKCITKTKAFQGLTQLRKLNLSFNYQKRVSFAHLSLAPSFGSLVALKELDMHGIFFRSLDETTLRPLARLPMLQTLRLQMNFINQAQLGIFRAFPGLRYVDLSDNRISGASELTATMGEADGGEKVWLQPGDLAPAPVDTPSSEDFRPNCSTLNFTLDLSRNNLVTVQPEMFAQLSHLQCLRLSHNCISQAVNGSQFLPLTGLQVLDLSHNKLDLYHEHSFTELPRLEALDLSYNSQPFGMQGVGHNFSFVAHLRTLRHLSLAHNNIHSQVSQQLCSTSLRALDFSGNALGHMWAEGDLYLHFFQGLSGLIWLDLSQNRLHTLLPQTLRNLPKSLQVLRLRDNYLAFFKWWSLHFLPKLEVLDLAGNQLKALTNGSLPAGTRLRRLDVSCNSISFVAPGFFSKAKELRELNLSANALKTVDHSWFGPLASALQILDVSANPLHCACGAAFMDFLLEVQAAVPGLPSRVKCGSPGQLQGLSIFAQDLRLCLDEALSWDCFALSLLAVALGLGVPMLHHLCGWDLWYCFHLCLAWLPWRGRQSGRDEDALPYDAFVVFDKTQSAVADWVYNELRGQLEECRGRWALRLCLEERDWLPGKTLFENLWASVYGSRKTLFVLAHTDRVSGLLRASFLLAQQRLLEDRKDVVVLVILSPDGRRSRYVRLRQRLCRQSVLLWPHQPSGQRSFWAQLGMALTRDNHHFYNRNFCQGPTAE
NOD2 RIPK2 PPI = NOD2-RIPK2 protein interaction inhibition; O43353; CHO BLA complementation NOD2-RIPK2, CCF4 ratio; inhibition, % at 4.98 µM; actives 0.38% (n = 360,000); in the data active means inhibition above about 21%
ABCB6 blocker 1 = inhibitors of human ABC transporter ABCB6 | K562-ABCB6 porphyrin accumulation, flow cytometry, 1 h; stronger effect = lower value | 700 tested, under 10 active | ratio response (% of DMSO), % at 10 µM | shares compounds with ABCB6 inh MLPCN;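 active means repeat-averaged ratio response below 75% of DMSO, the collection mean minus 3 SD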;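 further: median porphyrin fluorescence at 575 nm with 488 nm excitation from mitochondria; lower ratio means less porphyrin signal so ABCB6 inhibition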
K562 vector FC = counter-screen for ABCB6 inhibitors: effect in vector-only K562 cells. shares compounds with ABCB6 inh MLPCN. 25 tested, under 10 active. K562 empty-vector cells, flow cytometry fluorescence, 1 h. percent response (fluorescence), % at 100 µM. AID 624484;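 active means compounds whose half-maximal effective concentration is below 100 µM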
Myeloid diff = compounds promoting myeloid differentiation; shares compounds with Myeloid diff MLP; actives 2% (n = 2,300); calls only; ER-HoxA9 myeloid progenitors, GFP/Mac1 double-positive flow;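 active means share of green or green-and-red cells above 9 and 9% in run 1 or 4 and 3% in run 2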
GFP autofluor = counter-screen for myeloid differentiation promoters: compound fluorescence; fluorescence response, % (concentration not given with the values); actives 7.4% (n = 2,300); shares compounds with Myeloid diff MLP; ER-HoxA9 myeloid progenitors, no estrogen, GFP autofluorescence flow cytometry; vehicle wells 0%, positive control 100%;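 active means over 5% cells positive for green fluorescent reporter, or over 2% positive for both it and APC stain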
NOD2-RIPK2 conf = confirmation of human NOD2-RIPK2 interaction inhibitors. shares compounds with NOD2 RIPK2 PPI. CHO cells, NOD2-RIPK2 BLA complementation, CCF4 FRET. inhibition, % at 4.98 µM. actives 70% (n = 1,200). AID 624370;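 active means mean inhibition across replicates above a set limit taken from the earlier primary screen, cut at about 21% in these data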
BLA counter = hits BLA reporter in NOD2-RIPK2 inhibitor counterscreen | inhibition, % at 4.98 µM | shares compounds with NOD2 RIPK2 PPI | actives 57% (n = 1,200) | CHO BLA reporter, CCF4 FRET ratio;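 active means mean inhibition above the low-control mean inhibition plus three low-control SD, cut at about 11% in these data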
Hits are given with their value; 0 = inactive; ? = inconclusive; - = no result shown; + = active, no number.

SMILES	TLR4-MyD88 BLA	Myeloid diff MLP	ABCB6 inh MLPCN	TLR9-MyD88 block	NOD2 RIPK2 PPI	Myeloid diff	GFP autofluor	others
CN1CCN(C(=O)CCc2nnc3ccc(N4CCC5(CC4)OCCO5)nn23)CC1	-	0	0	0	0	-	-	ABCB6 blocker 1=0
CCOC(=O)C1CCN(C(=O)CCc2nnc3ccc(N4CCN(C)CC4)nn23)CC1	-	0	0	0	0	-	-	ABCB6 blocker 1=0
O=C(c1cc(-c2ccccc2Cl)nc2ccccc12)N1CCN(c2ccccc2O)CC1	-	0	0	0	0	-	-
CCOc1cc(N(CC)CC)ccc1/C=C(/C#N)c1nc2ccccc2[nH]1	0	?	0	0	0	-	-
Cn1c(=O)c2c(nc(SCC(=O)N3c4ccccc4CCc4ccccc43)n2C)n(C)c1=O	0	+	0	0	0	0	0
Cc1cc(C)c2cccc(NC(=S)NC(=O)c3ccccc3)c2n1	0	0	0	0	0	-	-
C=CCOC(=O)c1[nH]c2c(c1C)C(=O)CC(c1cc(OC)c(OC)c(OC)c1)C2 (centres undefined)	0	0	0	0	0	-	-
CCOC(=O)c1ccc(S(=O)(=O)Nc2cc(C(C)(C)C)no2)cc1	0	0	66.0	0	0	-	-	ABCB6 blocker 1=0
Cc1noc(C)c1S(=O)(=O)N1CCC(C(=O)O)CC1	-	0	0	0	0	-	-	ABCB6 blocker 1=0
Cc1nc2c(C(=O)NCc3ccco3)cnn2c(C)c1Cc1ccc(F)cc1Cl	0	0	72.0	0	0	-	-	ABCB6 blocker 1=0
O=C(/C=C/c1cccs1)NNC(=O)c1ccccc1	-	0	0	0	0	-	-
COc1ccccc1CNC(=O)CSc1nnc2c(n1)[nH]c1ccc(F)cc12	-	0	0	0	0	-	-
Cc1ccccc1CSCc1nc(N)nc(Nc2ccccc2C)n1	0	0	0	0	0	-	-
O=[N+]([O-])c1ccc(NS(=O)(=O)c2ccc(Cl)c(Cl)c2)cc1	-	0	0	-	0	-	-
Cn1ccc(C(=O)OCC(=O)c2ccccc2)n1	0	+	0	0	0	0	0
C[C@@H]1CC[C@]2(C(=O)O[C@@H]3O[C@H](CO)[C@@H](O)[C@H](O)[C@H]3O)CC[C@]3(C)C(=CCC4[C@@]5(C)CC[C@H](O[C@@H]6OC[C@H](O)[C@H](O[C@@H]7O[C@H](CO)[C@@H](O)[C@H](O)[C@H]7O)[C@H]6O)C(C)(C)C5CC[C@]43C)C2[C@]1(C)O (some centres undefined)	-	0	0	0	0	-	-
COc1ccc(-c2ccc(CN3C(CC(C)C)C(=O)N(Cc4cn(CC5CCCCC5)nn4)CCS3(=O)=O)cc2)cc1OC (centres undefined)	-	0	0	0	0	-	-
CC(C)(C)c1ccc(-c2noc(CCC(=O)NCC3CCCO3)n2)cc1 (centres undefined)	0	0	62.0	0	0	0	0	ABCB6 blocker 1=0
Cc1ccc(-c2nnc(N(C)C(=O)c3cccnc3)s2)cc1	0	0	0	0	0	0	0
c1ccc(NC2=Nc3ccccc3CC2)cc1	0	+	0	0	0	0	0
CCOC(=O)c1cc2c(N)c(C(=O)c3cc(C#N)c(SC)nc3C)sc2nc1C	0	?	72.0	0	0	-	-	ABCB6 blocker 1=0
COCc1cc(C)nc2sc(C(=O)N3CCCCC3)c(N)c12	0	0	0	0	0	0	0
O=C1NC[C@H](CCCCN2C[C@H](Cc3ccccc3)N(CCc3ccc(O)cc3)C(=O)C2=O)N(CCc2ccccc2)C1=O	-	0	0	-	0	-	-
Cn1c(COc2ccccc2)nnc1SCC(=O)Nc1nnc(C2CC2)s1	-	0	0	0	0	-	-
CC(O)C(=O)N/N=C/c1ccccc1C(=O)O (centres undefined)	0	0	0	0	0	0	0
SMILES	TLR4-MyD88 BLA	Myeloid diff MLP	ABCB6 inh MLPCN	TLR9-MyD88 block	NOD2 RIPK2 PPI	Myeloid diff	GFP autofluor	others
CN(C)c1ccc(C=Nc2ccc(N(C)C)cc2)cc1	0	0	0	0	0	-	-
O=C(c1cc(Cl)ccc1F)N1CCCC(Nc2ccc3c(c2)OCCO3)C1 (centres undefined)	-	0	0	0	0	-	-
CCCc1nnc(NC(=O)c2nc(S(=O)(=O)Cc3ccc(C)cc3)ncc2Cl)s1	-	0	0	0	32.4	-	-	K562 vector FC=0;NOD2-RIPK2 conf=29.9;BLA counter=17.9
O=C(CCc1nnc2ccc(N3CCC4(CC3)OCCO4)nn12)N1CCCCC1	-	0	0	0	0	-	-	ABCB6 blocker 1=0
CC(C)c1ccc(-n2c(-c3ccccc3)c[n+]3c2CCc2ccccc2-3)cc1	0	?	0	0	0	-	-
COc1ccccc1NC(=O)N1CCN(c2cc(-c3ccccc3)nc3ncnn23)CC1	0	0	0	0	0	0	0
COC(=O)C1=C(c2ccc(OC)cc2)OC(=O)C1(C)C	-	0	0	0	0	-	-
CCC1c2ccc(C)n2CCN1C(=O)Nc1cc(Cl)ccc1OC (centres undefined)	0	-	0	0	0	0	0
O=C(Nc1ccncc1)c1ccccc1-c1ccccc1	0	0	0	0	0	-	-
CC(C)N1C(=O)S/C(=C\c2ccc(-c3ccc(Cl)c(C(=O)O)c3)o2)C1=O	-	0	0	0	0	-	-
COc1ccc([C@H]2[C@@H]3C=CCC[C@@]3(C)C(=O)N2Cc2ccccc2)cc1Cl	-	0	0	0	0	0	0
O=C(c1ccccc1)c1ccc(OCC(O)CNCc2cccc(Cl)c2)cc1 (centres undefined)	-	?	0	0	0	-	-
O=C(c1ccc(F)cc1)C1CCN(Cc2ccc(F)cc2)CC1	-	0	0	0	0	-	-
O=C1/C(=C/c2ccc(O)c(O)c2)Oc2cc(O)ccc21	-	0	0	0	0	-	-
CCOC(=O)/C=C/C(=O)Nc1ccc(S(=O)(=O)Nc2c(C)cc(C)cc2C)cc1	0	0	0	0	0	-	-
Cc1cccc(Cc2c(C)nc3c(C(=O)NCc4ccco4)cnn3c2C)c1	0	+	0	0	0	-	-	ABCB6 blocker 1=0
COc1cccc(C2=CC(c3ccc(N(C)C)cc3)n3ncnc3N2)c1 (centres undefined)	0	-	-	-	-	-	-
Cc1ccc(CCNC(=O)CCS(=O)(=O)c2ccc3nc(C)sc3c2)cc1	-	0	0	0	0	0	0
O=C(O)CC12CC3CC(C1)CC(n1cncn1)(C3)C2	0	0	0	0	0	-	-
COc1ccc(S(=O)(=O)N(c2onc(C)c2Cl)S(=O)(=O)c2ccc(OC)cc2)cc1	0	0	0	0	0	0	0
